Test in all cases: BK channel mutant inhibitors and activators – cell-based, U2OS BacMam, thallium flux, beta subunits, selectivity assay, profiling panel (AID 1259406);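 also: initial slope of Thallos dye fluorescence rise after thallium is added; log ratio against the mean of 0.3% DMSO vehicle wells on the same plate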
Test [1] has as its system F380Y. The conditions noted are these: U2OS BacMam BK variants, at 30 µM.
Test [2] concerns F380Y/beta1. The conditions noted are these: U2OS BacMam BK variants, at 30 µM.
Test [3] relates to F380Y/beta2Delta. The conditions noted are these: U2OS BacMam BK variants, at 30 µM.
The test system of test [4] is F380Y/beta4. The conditions noted are these: U2OS BacMam BK variants, at 30 µM.
Test [5] addresses Calcium-activated potassium channel subunit alpha-1 (Homo sapiens) + Leucine-rich repeat-containing protein 26 (Homo sapiens) (UniProt Q12791+Q2I0M4). The conditions noted are these: U2OS BacMam BK variants, F380Y/Slo1WT/gamma1, at 30 µM.
Test [6] has as its system R275C. The conditions noted are these: U2OS BacMam BK variants, at 30 µM.
The subject of test [7] is R275C/beta1. The conditions noted are these: U2OS BacMam BK variants, at 30 µM.
Test [8] deals with R275C/beta2Delta. The conditions noted are these: U2OS BacMam BK variants, at 30 µM.
Test [9] has as its system R275C/beta4. The conditions noted are these: U2OS BacMam BK variants, at 30 µM.
The test system of test [10] is R275C/Slo1WT/beta2. The conditions noted are these: U2OS BacMam BK variants, at 30 µM.

SMILES strings stand for the structures. Unmarked numbers belong to inactive results. The source made the active and inactive calls.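 The calls were made as follows: active = thallium flux through the channel raised or lowered by more than 3 SD from vehicle-only wells, actives on both sides; inactive = the rest.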

The source of these data is PubChem BioAssay.

Calcium-activated potassium channel subunit alpha-1 (Homo sapiens) + Leucine-rich repeat-containing protein 26 (Homo sapiens), sequence (Q2I0M4 whole entry, looked up, one chain of several): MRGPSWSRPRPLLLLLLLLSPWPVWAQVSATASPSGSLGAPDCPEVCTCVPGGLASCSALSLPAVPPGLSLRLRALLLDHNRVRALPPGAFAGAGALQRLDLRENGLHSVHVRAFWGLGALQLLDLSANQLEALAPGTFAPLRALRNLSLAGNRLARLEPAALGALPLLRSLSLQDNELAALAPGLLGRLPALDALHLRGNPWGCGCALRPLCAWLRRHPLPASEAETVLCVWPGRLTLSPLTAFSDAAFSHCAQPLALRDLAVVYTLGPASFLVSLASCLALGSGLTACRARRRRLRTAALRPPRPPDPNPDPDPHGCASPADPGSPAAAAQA

Consider `Cc1ccc(C(C)NC(=O)c2ccc(Cl)c(Cl)c2)c(C)c1` (stereo not given), for which the log fold change Tl+ flux was -0.0383 in test [1]; -0.0447 in test [2]; -0.0218 in test [3]; -5.9e-05 in test [4]; -0.119 (active) in test [5]; -0.0401 in [6]. The log fold change Tl+ flux in test [7] is 0.0121; in test [8] it was -0.00757; in test [9], 0.00443; in [10], -0.0265.

On to `S=c1sc2c(s1)SCC1(CS2)OCCO1`, for which the log fold change Tl+ flux in test [1] was -0.0425; in test [2], 0.0267; in [3], -0.0279; in test [4], 0.0791; in test [5], 0.000395; in test [6] it was -0.0211. The log fold change Tl+ flux in [7] is -0.0642; in [8], -0.0207; in test [9] it was -0.0357; in test [10], -0.00583.

Turning to `Cc1cc2c(cc1C)CSC(c1ccco1)SC2`, the log fold change Tl+ flux in [1] was -0.0256; in test [2] it was 0.0185; in test [3], 0.0283; in test [4], -0.0391; in test [5] it was 0.00632; in [6], -0.00435. For the same compound, the log fold change Tl+ flux in test [7] is 0.035; in [8], 0.055; in [9], 0.0187; in [10], -0.0173.

Take `COC(=O)C(C#N)=C1NC(C)=NC(SC)=C1C#N`: the log fold change Tl+ flux is -0.0152 in test [1]; 0.03 in [2]; -0.00376 in test [3]; 0.021 in test [4]; 0.0176 in test [5]; -0.014 in [6]. For the same compound, the log fold change Tl+ flux in [7] is -0.0163; in test [8] it was -0.0169; in test [9], -0.0352; in test [10], 0.0253.

With `NC(C=Cc1cc(C(F)(F)F)cc(C(F)(F)F)c1)=NOC(=O)c1c(F)cccc1F`, the log fold change Tl+ flux is -0.0565 in test [1]; 0.0127 in test [2]; -0.0278 in [3]; -0.0864 in [4]; -0.0341 in test [5]; -0.0159 in test [6]. In addition, the log fold change Tl+ flux in test [7] is -0.0569; in test [8] it was -0.0168; in [9], 0.0381; in [10], 0.0436.

As for `O=C(NNC(=O)c1ccc2nonc2c1)c1cccc(C(F)(F)F)c1`, the log fold change Tl+ flux in test [1] was 0.0115; in test [2] it was 0.037; in [3] it was 0.0509; in test [4], 0.00874; in test [5], -0.0024; in test [6], 0.0381. Moreover, the log fold change Tl+ flux is 0.0483 in test [7], 0.036 in test [8], 0.0129 in [9] and -0.0326 in [10].

As to `Cc1cc(NC(=S)N2CCCCCC2)ccc1Br`, the log fold change Tl+ flux in test [1] is -0.0478; in test [2] it was 0.0387; in test [3], -0.0137; in test [4], -0.0575; in test [5] it was -0.0699; in test [6], 0.0117. The log fold change Tl+ flux in [7] is -0.00715; in [8], -0.0104; in test [9], 0.081 (active); in test [10], -0.00913.

In the case of `O=C(C(=NN=Cc1ccc2c(c1)OCO2)c1ccccc1)c1ccccc1`, the log fold change Tl+ flux in test [1] is -0.0112; in [2] it was -0.00905; in test [3], -0.0268; in test [4], -0.0584; in test [5], -0.0678; in test [6] it was -0.163 (active). The log fold change Tl+ flux was -0.3 (active) in [7], 0.000499 in [8], -0.138 (active) in test [9] and -0.0825 in test [10].

On to `CC(C)n1c(SCC(=O)c2ccccc2)nc2cc(Cl)ccc21`, for which the log fold change Tl+ flux in test [1] is -0.0377; in test [2], -0.0145; in test [3], -0.0247; in [4] it was -0.709 (active); in test [5] it was -1.05 (active); in test [6] it was -0.667 (active). Also, the log fold change Tl+ flux in test [7] is -0.35 (active); in [8] it was -0.0838 (active); in test [9], -0.0424; in [10] it was -0.173 (active).

Regarding `CS(=O)(=O)Nc1ccc(N2CCN(c3ccc(C(F)(F)F)cn3)CC2)nc1`, the log fold change Tl+ flux in test [1] is 0.0216; in test [2] it was 0.0253; in test [3] it was 0.0364; in [4], 0.0379; in test [5], 0.0373; in [6] it was 0.0255. Also, the log fold change Tl+ flux is 0.0101 in test [7], 0.0279 in [8], 0.0149 in test [9] and 0.0171 in test [10].

In the case of `O=C(NNc1c(Cl)cccc1Cl)c1csc(Cc2c(Cl)cccc2Cl)n1`, the log fold change Tl+ flux is 0.031 in test [1]; -0.0231 in test [2]; 0.0346 in [3]; -0.048 in test [4]; -0.0234 in [5]; 0.0148 in [6]. The log fold change Tl+ flux is -0.0344 in test [7], 0.00139 in [8], -0.00534 in [9] and 0.0322 in test [10].

With `CCCCCCCCCCCCSC(=S)NCC1CCCO1` (stereo not given), the log fold change Tl+ flux in test [1] is 0.0353; in [2], 0.0262; in test [3], 0.0128; in [4] it was 0.0306; in test [5], 0.0128; in [6] it was -0.00711. The log fold change Tl+ flux was -0.0124 in test [7], 0.0322 in test [8], -0.00355 in test [9] and -0.00192 in [10].

Take `CCOC(=O)c1sc(SC)nc1N`: the log fold change Tl+ flux was -0.000489 in test [1]; -0.00635 in test [2]; 0.00305 in [3]; 0.00634 in test [4]; -0.00935 in test [5]; 0.0886 (active) in test [6]. Moreover, the log fold change Tl+ flux in test [7] was -0.00543; in [8] it was -0.0273; in test [9] it was -0.000536; in test [10], 0.0235.

On to `CC(C)=CC(C)=NNc1c([N+](=O)[O-])cc(C(F)(F)F)cc1[N+](=O)[O-]`, for which the log fold change Tl+ flux is 0.0422 in test [1]; 0.0383 in [2]; 0.0202 in [3]; 0.0221 in test [4]; -0.0328 in [5]; 0.043 in [6]. Besides, the log fold change Tl+ flux was -0.0463 in test [7], -0.0753 in [8], -0.00952 in test [9] and 0.0191 in test [10].

On to `CCOC(=O)c1c[nH]n2c(=O)c3c(nc12)CCC3`, for which the log fold change Tl+ flux in test [1] is 0.0447; in [2], 0.0491; in test [3], 0.00798; in test [4], -0.00836; in test [5], -0.00512; in [6], -0.0014. In addition, the log fold change Tl+ flux in test [7] is 0.00358; in test [8], 0.00309; in test [9] it was 0.0387; in test [10], -0.0235.

For `O=C(NCC1CC1)c1ccccc1NS(=O)(=O)c1cccc2nonc12`, the log fold change Tl+ flux was 0.0757 in [1]; 0.0238 in test [2]; 0.0491 in test [3]; 0.0071 in test [4]; -0.00954 in test [5]; 1.3e-05 in test [6]. The log fold change Tl+ flux in test [7] is 0.0417; in test [8], 0.0268; in [9] it was 0.0533; in [10] it was 0.0216.

Consider `CSC(NCc1cccnc1)=C(C#N)S(=O)(=O)c1ccc(Cl)cc1`, for which the log fold change Tl+ flux in test [1] is 0.0268; in test [2], 0.0532; in [3] it was 0.0758; in test [4], 0.000772; in [5], 0.0179; in test [6] it was 0.0549. Moreover, the log fold change Tl+ flux in test [7] is 0.0793; in test [8], 0.0872 (active); in [9], 0.0736; in test [10], 0.0289.

Take `COc1ccccc1NC(=S)NNC(=O)CSc1ccccc1[N+](=O)[O-]`: the log fold change Tl+ flux is 0.0388 in [1]; 0.0156 in test [2]; 0.0403 in test [3]; 0.0916 in test [4]; 0.0332 in test [5]; -0.0193 in test [6]. The log fold change Tl+ flux in test [7] is 0.0469; in [8] it was 0.064; in test [9], 0.00382; in test [10] it was -0.0222.

Regarding `CCc1[nH]c(=S)[nH]c(=O)c1C#N`, the log fold change Tl+ flux in test [1] was -0.0598; in test [2] it was 0.0419; in test [3], 0.0255; in test [4], 0.0765; in test [5] it was 0.0111; in test [6], 0.0263. For the same compound, the log fold change Tl+ flux in test [7] is -0.0177; in test [8], 0.00491; in [9] it was 0.0228; in test [10], 0.0561.

Take `CCSc1n[nH]c(=S)s1`: the log fold change Tl+ flux is -0.0724 in test [1]; 0.0129 in test [2]; 0.00494 in test [3]; 0.00824 in test [4]; -0.0169 in test [5]; 0.0305 in test [6]. The log fold change Tl+ flux in test [7] was -0.0034; in test [8] it was 0.0134; in test [9], 0.0178; in test [10], 0.00702.

As to `Clc1ccc(-c2nc(-c3cnccn3)no2)cc1`, the log fold change Tl+ flux in test [1] is -0.0251; in [2], 0.0188; in test [3], -0.00983; in test [4] it was 0.0205; in [5], -0.00021; in test [6], 0.00752. In addition, the log fold change Tl+ flux in test [7] was -0.0226; in test [8], 0.0101; in test [9], 0.00987; in [10], 0.0471.

`Cc1cc(N=CN(C)C)c2ccccc2n1`: the log fold change Tl+ flux was 0.0195 in test [1]; 0.00784 in test [2]; 0.0182 in test [3]; -0.00491 in [4]; 0.00683 in test [5]; 0.0312 in [6]. The log fold change Tl+ flux in [7] was 0.046; in test [8], 0.0104; in [9], 0.0114; in test [10], -0.0666.
